Experimental findings from the supplement of paper PMC10338343 are described below.

± gives the standard deviation.

The subject of assay [1] is MILI (PIWIL2) piRISC loaded with L1MC piRNA (26 nt). As to the kind of experiment: pre-steady-state target cleavage rate (min^-1); guide: L1MC piRNA 5'p-UAACUAAAUACUAUGCAAGCUGUAGG; higher = faster piRNA-guided slicing of the target. A digest of the protocol:
(§1)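 The method was Cleave-'n-Seq, in which uncleaved targets from a transcribed, DNA-blocked target RNA library were sequenced after exposure to active affinity-purified piRISC carrying one synthetic guide, with or without GTSF1 partner protein. Reactions contained 0.1 nM library, 1 nM piRISC and, where present, 500 nM GTSF1 in HEPES–potassium acetate buffer at 33 °C for 0–8 or 0–960 min. Reads were normalised to depth and to weakly complementary targets, three trials were pooled, and k3 was capped at 0.0001 min^-1. The pre-steady-state cleavage rate came from a burst-and-steady-state fit.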

Assay [2] relates to EfPiwi piRISC loaded with L1MC piRNA (26 nt). Kind of assay: pre-steady-state target cleavage rate (min^-1); auxiliary factor: 500 nM Ephydatia muelleri Gtsf1; guide: L1MC piRNA 5'p-UAACUAAAUACUAUGCAAGCUGUAGG; MIWI and MILI are mouse PIWI proteins and EfPiwi is from a freshwater sponge; tags in brackets are library labels; higher = faster piRNA-guided slicing of the target. A digest of the protocol:
as §1

The mark [3] stands for this setting: auxiliary factor: 500 nM mouse GTSF1.
[4] abbreviates: auxiliary factor: none (no GTSF1).

For the sequence UCCUGGUACAGGUUGCAUAGUAUUAAGUUA, the “pre-steady-state target cleavage rate” value in assay [1] (setting [3]) was found to be 0.326 ± 0.072; in assay [1] (setting [4]), 0.00893 ± 0.0037; in assay [2] it was 0.00485 ± 0.0027.
For the sequence UCCUGGAACAGCUUCCUUAGUAUUUAGUUA, the “pre-steady-state target cleavage rate” value was found to be 0.214 ± 0.018 in assay [1] (setting [3]), 0.00562 ± 0.002 in assay [1] (setting [4]) and 0.00362 ± 0.002 in assay [2].
As for UCCUGGAUGUCGCUGCAUAGUAUUUAGUUA, the entries for the “pre-steady-state target cleavage rate” value in assay [1] (setting [3]), in assay [1] (setting [4]) and in assay [2] were 0.0516 ± 0.0095, 0.00769 ± 0.0026 and 0.00471 ± 0.0025, respectively.
As to UCCUGCUACAGCGUUGCAUAGUAUUUAGUUA, the entries for the “pre-steady-state target cleavage rate” value in assay [1] (setting [3]), in assay [1] (setting [4]) and in assay [2] were 0.267 ± 0.018, 0.01 ± 0.0033 and 0.0103 ± 0.0024, respectively.
The corresponding values for UCCUGGAACAGCUUGCAUAGUAUAUAGUUA are 0.296 ± 0.029, 0.00847 ± 0.0025 and 0.00501 ± 0.0025.
UCCUGGAUCAGCUUCGCAUAGUAUUUAGUUA: the “pre-steady-state target cleavage rate” value in assay [1] (setting [3]) turned out to be 0.309 ± 0.02; in assay [1] (setting [4]), 0.00591 ± 0.0024; in assay [2], 0.0389 ± 0.009.
For UCCUGGUACAGCUUGCAUAGUUUUUAGUAA the same measures were 0.0656 ± 0.014, 0.00501 ± 0.0027 and 0.00728 ± 0.0027.
Take UCCUGCUACAGGUUGCAUUGUAUUUAGUUA: the “pre-steady-state target cleavage rate” value amounted to 0.141 ± 0.019 in assay [1] (setting [3]), 0.0103 ± 0.0026 in assay [1] (setting [4]) and 0.00597 ± 0.0023 in assay [2].
With UCCUGGAUGAGCCUGCAUAGUAUUUAGUUA, the “pre-steady-state target cleavage rate” value in assay [1] (setting [3]) is 0.157 ± 0.019; in assay [1] (setting [4]), 0.00748 ± 0.0033; in assay [2], 0.032 ± 0.011.
Regarding UCCUGGAACAGCUUGCAUAGUAAUUUAGUUA, the “pre-steady-state target cleavage rate” value in assay [1] (setting [3]) came to 0.14 ± 0.012; in assay [1] (setting [4]), 0.00593 ± 0.0025; in assay [2] it was 0.00753 ± 0.0023.
Take UCCUGGUACAGCUUGCAAAGUUUUUAGUUA: the “pre-steady-state target cleavage rate” value was 0.0248 ± 0.0088 in assay [1] (setting [3]), 0.00339 ± 0.0029 in assay [1] (setting [4]) and 0.00245 ± 0.0024 in assay [2].
The corresponding values for UCCUCACUACAGCUUGCAUAGUAUUUAGUUA are 0.259 ± 0.022, 0.00971 ± 0.0027 and 0.0191 ± 0.0067.
As to UCCUGGAUCUGCUUGCAUUGUAUUUAGUUA, the “pre-steady-state target cleavage rate” value in assay [1] (setting [3]) came out at 0.159 ± 0.015; in assay [1] (setting [4]), 0.00477 ± 0.0023; in assay [2] it was 0.00657 ± 0.003.
On to UCCUGGAUGUGCUUGCAUGGUAUUUAGUUA, for which the “pre-steady-state target cleavage rate” value amounted to 0.086 ± 0.014 in assay [1] (setting [3]), 0.0124 ± 0.0032 in assay [1] (setting [4]) and 0.0043 ± 0.0042 in assay [2].
On to UCCUGCUACAGCUUGAAUAGUAUUUAGUUA, for which the “pre-steady-state target cleavage rate” value in assay [1] (setting [3]) is 0.22 ± 0.013; in assay [1] (setting [4]), 0.00812 ± 0.002; in assay [2], 0.0179 ± 0.0045.
Consider UCCUCCUACUGCUUGCAUACUAUUUAGUUA, for which the “pre-steady-state target cleavage rate” value in assay [1] (setting [3]) is 0.0694 ± 0.011; in assay [1] (setting [4]), 0.00355 ± 0.0019; in assay [2], 0.0106 ± 0.0044.
As to UCCUGGUACAGCAUGCAAAGUAUUUAGUUA, the “pre-steady-state target cleavage rate” value in assay [1] (setting [3]) is 0.119 ± 0.014; in assay [1] (setting [4]), 0.0117 ± 0.0036; in assay [2], 0.00646 ± 0.0023.
